Measured values published in PubChem BioAssay (Tox21).
Several values for one entry are separate records, joined by “and”; a condition that tells them apart may be missing. Identical values can stand only once. Records with an inconclusive call do not appear. A structure can be active in one record and inactive in another. Activity calls are given as the source filed them. Unless noted, calls come from the whole dose curve; as a rule, active = well fitted curve in the direction sought with a large enough effect in the repeat runs; inconclusive = weak or mixed curves; inactive = no such curve, though single readings can be large; an effect the other way counts as inactive or inconclusive.

Tests used:
[1] = qHTS assay to identify small molecule agonists of the hypoxia (HIF-1) signaling pathway - cell viability counter screen (AID 1224844; calls by dose curve; note: nearly all actives have a fitted effect of over 50% in size; note: potency is the fitted concentration of half-maximal effect)
Method in brief: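 Same wells as the HIF-1 reporter screen; ME-180 cells carrying HRE-bla, 17 hr treatment at 37C; CellTiter-Glo luminescence read after 30 min at room temperature.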

[2] = qHTS assay to identify small molecule agonists of H2AX (AID 1224845; active = well fitted activation curve with a large enough effect in the signal ratio in the repeat runs, not every such curve was filed as active; the % refers to the signal ratio; note: potency is the fitted concentration of half-maximal effect)
Method in brief: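 Phospho-H2AX Ser139 measured by HTRF (ex 320 nm; em 665 and 620 nm) after 24 hr antibody incubation. Compounds, 15 concentrations, 0.76% DMSO, were applied to CHO-K1 cells for 3hr at 37C before lysis.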

[3] = qHTS assay to identify small molecule agonists of the hypoxia (HIF-1) signaling pathway (AID 1224846; active = well fitted activation curve with a large enough effect in the signal ratio in the repeat runs, not every such curve was filed as active; the % refers to the signal ratio)
Method in brief: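 In ME-180 cells bearing an HRE-bla construct, 17 h treatment with DMSO-dissolved compounds at 37C was followed by CCF4-AM loading to quantify reporter induction.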

[4] = qHTS assay to identify small molecule agonists of H2AX - cell viability counter screen (AID 1224847; calls by dose curve; note: nearly all actives have a fitted effect of over 30% in size; note: potency is the fitted concentration of half-maximal effect)
Method in brief: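 Viability of CHO-K1 (wild type) cells after 3 hr compound exposure was measured by CellTiter-Glo luminescence.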

[5] = qHTS RealTime-Glo MT Cell Viability Assay in HepG2 cells - 24 hour (AID 1224867); note: nearly all actives have a fitted effect of over 50% in size; note: potency is the fitted concentration of half-maximal effect
Method in brief: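 qHTS, HepG2, 600 cells/well, RealTime-Glo (NanoLuc + prosubstrate) added with cells; 5 h preincubation; DMSO compound addition; 37 C; luminescence at 0/8/16/24/32/40 h.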

[6] = qHTS RealTime-Glo MT Cell Viability Assay in HEK293 cells - 32 hour (AID 1224868); note: nearly all actives have a fitted effect of over 50% in size; note: potency is the fitted concentration of half-maximal effect
Method in brief: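 Assay medium contained NanoLuc luciferase plus cell-permeant prosubstrate, added with HEK293 cells at 600 cells/well. After 5 h at 37 C/5% CO2 compounds were added; plates stayed at 37 C for 40 h with serial luminescence reads.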

[7] = A CellTox Green Cytotoxicity Assay to monitor cytotoxicity in HEK293 cells - 0 hour (AID 1224869); note: nearly all actives have a fitted effect of over 50% in size; note: potency is the fitted concentration of half-maximal effect
Method in brief: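 Homogeneous no-lysis format: HEK293 cell suspension mixed with CellTox Green reagent, seeded, incubated 5 h at 37 C/5% CO2, then dosed by pintool with compound in DMSO.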

[8] = qHTS assay to identify small molecule agonists of the estrogen related receptor (ERR) signaling pathway from Tox21 library (AID 1224849; calls by dose curve; note: nearly all actives have a fitted effect of over 15% in size); details: ERR reporter cell line, ONE-Glo luciferase, 18 h
Method in brief: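 Reporter cells (ERR, NTP source) treated with Tox21 10K compounds 18 h, 37 C. Readout: ONE-Glo luminescence, 30 min RT.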

[9] = qHTS assay to identify small molecule antagonists of the estrogen related receptor (ERR) signaling pathway from Tox21 library (AID 1224848); note: nearly all actives have a fitted effect of over 50% in size; note: potency is the fitted concentration of half-maximal effect
Method in brief: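 Luciferase luminescence (ONE-Glo, 30 min room temperature) was the read-out. Cells of the NTP-supplied ERR line, 2,000 per well, were given 6 h at 37 C before compound addition in DMSO and 18 h exposure at 37 C.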

[10] = qHTS RealTime-Glo MT Cell Viability Assay in HepG2 cells - 40 hour (AID 1224870); note: nearly all actives have a fitted effect of over 50% in size; note: potency is the fitted concentration of half-maximal effect
Method in brief: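 Real-time viability: cells seeded at 600 per well together with NanoLuc and cell-permeant prosubstrate, compounds added after 5 h incubation. Luminescence tracked at 0, 8, 16, 24, 32 and 40 h of exposure.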
% is set by controls: 0 for no effect and ±100 for the full control effect.

Cc1ccc(C(C)(C)C)cc1
inactive: Potency [1] | Potency [2] | outcome [3] | Potency [4] | Potency [5] | Potency [6]

COC(=O)CC(=O)OC
inactive: Potency [1] | Potency [2] | outcome [3] | Potency [4] | Potency [5] | Potency [6] | Potency [7]

Cc1ccc(C(C)(C)C)c(O)c1
active: Potency [4] 97.5 µM and 89.8 µM
inactive: Potency [1] | Potency [2] | outcome [3] | activity change, positive = activation ([8]; at 92.4 µM (top of the series)) -17.4% and -15.2% | Potency [5] | Potency [6] | Potency [7]

CCCCCCCCCCCCO
inactive: Potency [1] | Potency [2] | outcome [3] | Potency [4] | Potency [5] | Potency [6] | Potency [7]

CC1=CC(C)(C)Nc2ccccc21
inactive: Potency [1] | Potency [2] | outcome [3] | Potency [4] | Potency [9] | activity change, positive = activation ([8]; at 92.4 µM (top of the series)) 1.56% and -18.3% | Potency [5] | Potency [6]

CC(=O)OC(C)C
inactive: Potency [1] | Potency [2] | outcome [3] | Potency [4] | Potency [5] | Potency [6] | Potency [7]

CCC(=O)O[C@H]1[C@H](O[C@@H]2[C@@H](C)[C@H](O[C@H]3C[C@@](C)(OC)[C@@H](O)[C@H](C)O3)[C@@H](C)C(=O)O[C@H](CC)[C@@](C)(O)[C@H](O)[C@@H](C)C(=O)[C@H](C)C[C@@]2(C)O)O[C@H](C)C[C@@H]1N(C)C
25.8 µM (active) and inactive: Potency [1]
inactive: Potency [2] | outcome [3] | Potency [4] | Potency [5] | Potency [6]

ClC/C=C/CCl
inactive: Potency [1] | Potency [2] | outcome [3] | Potency [4] | Potency [9] | activity change, positive = activation ([8]; at 92.4 µM (top of the series)) -1.09% and 0.131% | Potency [5] | Potency [6] | Potency [7] | Potency [10]

CCCCCCCCCCC(CO)CCCCCCCC (configuration not stated)
inactive: Potency [1] | Potency [2] | outcome [3] | Potency [4] | Potency [5] | Potency [6] | Potency [7]

C=CCOC(=O)C(=C)C
inactive: Potency [1] | Potency [2] | outcome [3] | Potency [4] | Potency [9] | activity change, positive = activation ([8]; at 92.4 µM (top of the series)) -1.6% and 1.74% | Potency [5] | Potency [6] | Potency [7] | Potency [10]

c1ccc2c(c1)[nH]c1ccccc12
inactive: Potency [1] | Potency [2] | outcome [3] | Potency [4] | Potency [5] | Potency [6]

C=CC(=O)OCCCC
inactive: Potency [1] | Potency [2] | outcome [3] | Potency [4] | Potency [9] | activity change, positive = activation ([8]; at 92.4 µM (top of the series)) 7.41% and 1.06% | Potency [5] | Potency [6] | Potency [7] | Potency [10]

C[C@]12C=CC(=O)C=C1CC[C@H]1[C@@H]3C[C@@H](O)[C@](O)(C(=O)CO)[C@@]3(C)C[C@H](O)[C@@]12F
inactive: Potency [1] | Potency [2] | outcome [3] | Potency [4] | Potency [9] | activity change, positive = activation ([8]; at 42.5 µM (top of the series)) 2.12% | activity change, positive = activation ([8]; at 92.4 µM (top of the series)) -0.443% | Potency [5] | Potency [6] | Potency [7]

C=CCNCC=C
inactive: Potency [1] | Potency [2] | outcome [3] | Potency [4] | Potency [5] | Potency [6] | Potency [7] | Potency [10]

OC[C@@H](O)[C@@H](O[C@@H]1O[C@H](CO)[C@H](O)[C@H](O)[C@H]1O)[C@H](O)[C@@H](O)CO
inactive: Potency [1] | Potency [2] | outcome [3] | Potency [4] | Potency [9] | activity change, positive = activation ([8]; at 42.5 µM (top of the series)) 4.37% | activity change, positive = activation ([8]; at 92.4 µM (top of the series)) 5.88% | Potency [5] | Potency [6] | Potency [10]

O=C1OC2(c3ccccc31)c1cc(I)c(O)c(I)c1Oc1c2cc(I)c(O)c1I
active: Potency [2] 51.1 µM | Potency [4] 11.3 µM and 28.7 µM and 8.65 µM | Potency [5] 39 µM and 27.9 µM | Potency [7] 15.5 µM [middle of 4 runs] | Potency [10] 24.6 µM and 12.4 µM and 29.8 µM
49.1 µM (active) and inactive: Potency [6]
inactive: Potency [1] | outcome [3] | Potency [9] | activity change, positive = activation ([8]; at 42.5 µM (top of the series)) -27.3% and -18.3% and -7.34% | activity change, positive = activation ([8]; at 92.4 µM (top of the series)) -20.6%

Cc1ccc([N+](=O)[O-])c(C)c1
4.5 µM (active) and inactive: Potency [2]
inactive: outcome [3] | Potency [4] | activity change, positive = activation ([8]; at 92.4 µM (top of the series)) 6.89% | Potency [5] | Potency [7] | Potency [10]
4.37 µM (active) and inactive: Potency [1]
12.2 µM (active) and inactive: Potency [9]
38.9 µM (active) and inactive: Potency [6]

CCO[Si](CCCNC(N)=O)(OCC)OCC
inactive: Potency [1] | Potency [2] | outcome [3] | Potency [4] | Potency [9] | activity change, positive = activation ([8]; at 92.4 µM (top of the series)) 8.59% and 5.1% | Potency [5] | Potency [6]

CCCN1C=CN(C)C1
inactive: Potency [1] | Potency [2] | outcome [3] | Potency [4] | Potency [5] | Potency [6] | Potency [7] | Potency [10]
